# Test results taken from the supplement of paper PMC8728848.
# About 410 targets per protein were measured; listed, in parts, are those with the strongest signals and a random draw of the rest.
# Key:
# Assay in all cases: glycan array binding signal (z-score within array); higher = stronger binding
# Conditions in all cases: glycan notation: IUPAC condensed, linker removed
# [1] = biological target: Fuc(a1-2)Gal(b1-3)GlcNAc(b1-2)Man(a1-3)[Fuc(a1-2)Gal(b1-3)GlcNAc(b1-2)Man(a1-6)]Man(b1-4)GlcNAc(b1-4)GlcNAc
# In short: (§1)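 From the Consortium for Functional Glycomics database, 3228 arrays were curated, keeping only those whose protein sequence was available. Binding is given as a within-array Z-score averaged across arrays sharing a protein sequence and across linkers. Negative Z-scores can be read as non-binding.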
# [2] = biological target: Fuc(a1-2)Gal(b1-4)GlcNAc6S
# In short: as §1
# [3] = biological target: Fuc(a1-2)Gal(b1-4)[Fuc(a1-3)]GlcNAc(b1-2)[Fuc(a1-2)Gal(b1-4)[Fuc(a1-3)]GlcNAc(b1-4)]Man(a1-3)[Fuc(a1-2)Gal(b1-4)[Fuc(a1-3)]GlcNAc(b1-2)Man(a1-6)]Man(b1-4)GlcNAc(b1-4)GlcNAc
# In short: as §1
# [4] = biological target: Fuc(a1-2)Gal(b1-4)[Fuc(a1-3)]GlcNAc(b1-3)Gal(b1-4)[Fuc(a1-3)]GlcNAc(b1-3)Gal(b1-4)[Fuc(a1-3)]GlcNAc
# In short: as §1
# [5] = biological target: Fuc(a1-2)Gal6S(b1-3)GlcNAc
# In short: as §1
# [6] = biological target: Fuc(a1-2)[Gal(a1-3)]Gal(b1-4)GlcNAc(b1-3)[Fuc(a1-2)[Gal(a1-3)]Gal(b1-4)GlcNAc(b1-6)]GalNAc
# In short: as §1
# [7] = biological target: Fuc(a1-2)[GalNAc(a1-3)]Gal(b1-4)Glc
# In short: as §1
# [8] = biological target: Fuc(a1-2)[GalNAc(a1-3)]Gal(b1-4)GlcNAc(b1-2)Man(a1-3)[Fuc(a1-2)[GalNAc(a1-3)]Gal(b1-4)GlcNAc(b1-2)Man(a1-6)]Man(b1-4)GlcNAc(b1-4)[Fuc(a1-6)]GlcNAc
# In short: as §1
# [9] = biological target: Fuc(a1-3)[Gal(b1-4)]GlcNAc(b1-2)Man(a1-3)[Fuc(a1-3)[Gal(b1-4)]GlcNAc(b1-2)Man(a1-6)]Man(b1-4)GlcNAc(b1-4)GlcNAc
# In short: as §1
# [10] = biological target: Fuc(a1-3)[Gal(b1-4)]GlcNAc(b1-3)Gal(b1-4)[Fuc(a1-3)]GlcNAc(b1-3)Gal(b1-4)[Fuc(a1-3)]GlcNAc
# In short: as §1
# [11] = biological target: Fuc(a1-3)[Gal(b1-4)]GlcNAc(b1-3)GalNAc
# In short: as §1
# Gal(a1-3)Gal = biological target: Gal(a1-3)Gal
# In short: as §1
# [12] = biological target: Gal(b1-3)GalNAc(a1-3)[Fuc(a1-2)]Gal(b1-4)Glc
# In short: as §1
# Gal(b1-3)GlcNAc = biological target: Gal(b1-3)GlcNAc
# In short: as §1
# [13] = biological target: Gal(b1-3)GlcNAc(a1-3)Gal(b1-4)GlcNAc
# In short: as §1
# [14] = biological target: Gal(b1-3)GlcNAc(b1-3)Gal(b1-4)GlcNAc(b1-2)[Gal(b1-3)GlcNAc(b1-3)Gal(b1-4)GlcNAc(b1-6)]Man(a1-6)[Gal(b1-3)GlcNAc(b1-3)Gal(b1-4)GlcNAc(b1-2)Man(a1-3)]Man(b1-4)GlcNAc(b1-4)[Fuc(a1-6)]GlcNAc
# In short: as §1
# [15] = biological target: Gal(b1-4)GlcNAc(b1-3)Gal(b1-4)GlcNAc(b1-3)Gal(b1-4)GlcNAc(b1-2)Man(a1-3)[Gal(b1-4)GlcNAc(b1-3)Gal(b1-4)GlcNAc(b1-3)Gal(b1-4)GlcNAc(b1-2)Man(a1-6)]Man(b1-4)GlcNAc(b1-4)[Fuc(a1-6)]GlcNAc
# In short: as §1
# [16] = biological target: Gal(b1-4)GlcNAc(b1-3)Gal(b1-4)GlcNAc(b1-3)Gal(b1-4)GlcNAc(b1-3)Gal(b1-4)GlcNAc(b1-3)Gal(b1-4)GlcNAc(b1-2)[Gal(b1-4)GlcNAc(b1-3)Gal(b1-4)GlcNAc(b1-3)Gal(b1-4)GlcNAc(b1-3)Gal(b1-4)GlcNAc(b1-3)Gal(b1-4)GlcNAc(b1-6)]Man(a1-6)[Gal(b1-4)GlcNAc(b1-3)Gal(b1-4)GlcNAc(b1-3)Gal(b1-4)GlcNAc(b1-3)Gal(b1-4)GlcNAc(b1-3)Gal(b1-4)GlcNAc(b1-2)Man(a1-3)]Man(b1-4)GlcNAc(b1-4)[Fuc(a1-6)]GlcNAc
# In short: as §1
# [17] = biological target: Gal(b1-4)GlcNAc(b1-3)Gal(b1-4)GlcNAc(b1-3)Gal(b1-4)GlcNAc(b1-3)Gal(b1-4)GlcNAc(b1-3)Gal(b1-4)GlcNAc(b1-3)Gal(b1-4)GlcNAc(b1-2)Man(a1-3)[Gal(b1-4)GlcNAc(b1-3)Gal(b1-4)GlcNAc(b1-3)Gal(b1-4)GlcNAc(b1-3)Gal(b1-4)GlcNAc(b1-3)Gal(b1-4)GlcNAc(b1-3)Gal(b1-4)GlcNAc(b1-2)Man(a1-6)]Man(b1-4)GlcNAc(b1-4)GlcNAc
# In short: as §1
# [18] = biological target: Gal(b1-4)GlcNAc(b1-3)Gal(b1-4)[Fuc(a1-3)]GlcNAc(b1-3)Gal(b1-4)[Fuc(a1-3)]GlcNAc
# In short: as §1
# Gal(b1-6)Gal = biological target: Gal(b1-6)Gal
# In short: as §1
# Gal3S(b1-4)GlcNAc = biological target: Gal3S(b1-4)GlcNAc
# In short: as §1
# Gal3S6S(b1-4)GlcNAc = biological target: Gal3S6S(b1-4)GlcNAc
# In short: as §1
# Gal6S(b1-4)Glc = biological target: Gal6S(b1-4)Glc
# In short: as §1
# GalNAc(b1-3)GalNAc = biological target: GalNAc(b1-3)GalNAc
# In short: as §1
# GalNAc(b1-3)GlcNAc = biological target: GalNAc(b1-3)GlcNAc
# In short: as §1
# GalNAc(b1-4)Gal(b1-4)Glc = biological target: GalNAc(b1-4)Gal(b1-4)Glc
# In short: as §1
# GalNAc(b1-4)GlcNAc = biological target: GalNAc(b1-4)GlcNAc
# In short: as §1
# GalNAc(b1-4)GlcNAc6S = biological target: GalNAc(b1-4)GlcNAc6S
# In short: as §1
# [19] = biological target: GlcA3S(b1-3)Gal(b1-4)GlcNAc(b1-2)Man
# In short: as §1
binder,measurement,setting,value
"CBP21 (Serratia marcescens), O83009 (protein) MNKTSRTLLSLGLLSAAMFGVSQQANAHGYVESPASRAYQCKLQLNTQCGSVQYEPQSVEGLKGFPQAGPADGHIASADKSTFFELDQQTPTRWNKLNLKTGPNSFTWKLTARHSTTSWRYFITKPNWDASQPLTRASFDLTPFCQFNDGGAIPAAQVTHQCNIPADRSGSHVILAVWDIADTANAFYQAIDVNLSK",glycan array binding signal (z-score),[1],4.3
same,glycan array binding signal (z-score),[2],-1.02
same,glycan array binding signal (z-score),[3],3.02
same,glycan array binding signal (z-score),[4],2.95
same,glycan array binding signal (z-score),[5],-0.19
same,glycan array binding signal (z-score),[6],2.99
same,glycan array binding signal (z-score),[7],-0.513
same,glycan array binding signal (z-score),[8],-0.038
same,glycan array binding signal (z-score),[9],-0.009
same,glycan array binding signal (z-score),[10],-1.15
same,glycan array binding signal (z-score),[11],0.402
same,glycan array binding signal (z-score),Gal(a1-3)Gal,-0.172
same,glycan array binding signal (z-score),[12],-0.45
same,glycan array binding signal (z-score),Gal(b1-3)GlcNAc,-0.226
same,glycan array binding signal (z-score),[13],0.425
same,glycan array binding signal (z-score),[14],3.27
same,glycan array binding signal (z-score),[15],2.68
same,glycan array binding signal (z-score),[16],2.67
same,glycan array binding signal (z-score),[17],1.21
same,glycan array binding signal (z-score),[18],-0.565
same,glycan array binding signal (z-score),Gal(b1-6)Gal,-0.589
same,glycan array binding signal (z-score),Gal3S(b1-4)GlcNAc,1.21
same,glycan array binding signal (z-score),Gal3S6S(b1-4)GlcNAc,0.23
same,glycan array binding signal (z-score),Gal6S(b1-4)Glc,-0.3
same,glycan array binding signal (z-score),GalNAc(b1-3)GalNAc,-0.453
same,glycan array binding signal (z-score),GalNAc(b1-3)GlcNAc,-0.162
same,glycan array binding signal (z-score),GalNAc(b1-4)Gal(b1-4)Glc,1.03
same,glycan array binding signal (z-score),GalNAc(b1-4)GlcNAc,0.482
same,glycan array binding signal (z-score),GalNAc(b1-4)GlcNAc6S,0.16
same,glycan array binding signal (z-score),[19],-1.64
